Sm TGR inh = inhibitors of Schistosoma mansoni thioredoxin glutathione reductase; Q962Y6; purified TGR, DTNB reduction, TNB absorbance 405 nm; Potency, µM (doses to about 114 µM), without a hit: at the top dose activity change, negative = inhibition, hits mostly inhibitors; 360,000 compounds, 3% hits; AID 485364; note: potency is the fitted concentration of half-maximal effect; % is set by controls: 0 for no effect and ±100 for the full control effect; nearly all actives have a fitted effect of over 60% in size
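First, TGR (20 nM dispensed) and NADPH were mixed with compound. Second, a 15 min room-temperature incubation followed. Third, further NADPH and then DTNB were added to start the reaction. Finally, TNB absorbance was monitored kinetically.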
LmPK inhibitor = blocks Leishmania mexicana pyruvate kinase activity; 290,000 compounds, 0.37% hits; AID 1721; purified LmPK, Kinase-Glo ATP luminescence, 1 h; Potency, µM (top dose mostly 57.5 µM), inactives show top-dose activity change, negative = inhibition, actives largely listed as inhibitors; Q27686; note: potency is the fitted concentration of half-maximal effect; % is set by controls: 0 for no effect and ±100 for the full control effect
Target sequence (Q27686 whole entry, looked up): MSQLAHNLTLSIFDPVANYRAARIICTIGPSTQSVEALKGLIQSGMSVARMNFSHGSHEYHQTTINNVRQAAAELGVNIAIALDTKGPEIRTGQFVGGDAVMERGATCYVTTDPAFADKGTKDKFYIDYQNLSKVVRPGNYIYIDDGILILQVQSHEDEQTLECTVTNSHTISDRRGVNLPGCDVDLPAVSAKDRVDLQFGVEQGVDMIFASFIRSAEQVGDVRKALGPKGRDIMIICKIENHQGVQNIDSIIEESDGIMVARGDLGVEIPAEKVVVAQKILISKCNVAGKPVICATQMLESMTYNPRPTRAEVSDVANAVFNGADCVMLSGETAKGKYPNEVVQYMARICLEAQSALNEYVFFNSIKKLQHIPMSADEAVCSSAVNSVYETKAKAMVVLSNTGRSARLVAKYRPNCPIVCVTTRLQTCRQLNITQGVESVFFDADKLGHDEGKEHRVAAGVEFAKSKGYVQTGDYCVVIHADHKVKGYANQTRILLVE
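qHTS format; LmPK 0.1 nM; substrates PEP 0.5 mM and ADP 0.1 mM. One-hour room-temperature incubation, then coupled luciferase luminescence; 0.5 nM enzyme wells mark activation.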
Giardia FBPA inh = Giardia lamblia aldolase inhibition. purified Giardia FBPA. AID 2451. A8B2U2. 290,000 compounds, 0.71% hits. Potency, µM (titrated, usually from 59.6 µM), without a hit: at the top dose activity, negative = inhibition, usual class: inhibitors; note: potency is the fitted concentration of half-maximal effect; % is set by controls: 0 for no effect and ±100 for the full control effect; nearly all actives have a fitted effect of over 55% in size
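40 nM FBPA preincubated 10 min at RT with compound (up to 57.5 uM final), then substrate plus GAPDH/TPI/NAD/arsenate coupling and diaphorase/resazurin added. Fluorescence read after 20 min at RT, 525/598 nm.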
Tb PYK inh = inhibitors of Trypanosoma brucei pyruvate kinase. Q57TT1. TbPYK enzyme, Kinase-Glo Plus ATP luminescence, 45 min. Potency, µM (series often up to 76.8 µM), for the others: at the top dose activity, negative = inhibition, most hits filed as inhibitors. 410,000 compounds, 0.12% hits. AID 624173; note: potency is the fitted concentration of half-maximal effect; % is set by controls: 0 for no effect and ±100 for the full control effect; nearly all actives have a fitted effect of over 50% in size
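Readout: single end-point luminescence (Kinase-Glo Plus, 10 min). Reaction conditions were TbPYK/substrate plus 130 uM ADP, 45 min at RT, pH 7.2 TEA buffer. No-enzyme wells served as controls, and data were normalized before concentration-response fitting.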
Cycloheximide cs = affects cycloheximide protein synthesis inhibition readout, counter-screen | AID 2314 | cell reporter, cycloheximide protein synthesis inhibition counterscreen | 300,000 compounds, 12% hits | max response, %; in the data active = max response mostly above about 13%, no sharp cut-off; inactive = mostly below about 14%; note: read at 38.3 µM for the half of the compounds with a filed dose; 0% is about no effect
Shiga inhibitor = inhibitors of Shiga toxin in Vero cells; AID 2315; inhibition, % at 38.7 µM; Vero cells, Shiga toxin protein synthesis inhibition reporter; 290,000 compounds, 9.2% hits; in the data active = inhibition mostly above about 28%, no sharp cut-off; inactive = mostly below about 43%; note: 0% is about no effect
An asterisk follows results filed as active; [ ] = dose if it differs, or a comment. This is one part of a sample in which hits are shown more often than they occur. Unless noted, calls come from the whole dose curve; as a rule, active = well fitted curve in the direction sought with a large enough effect; inconclusive = small, poorly fitted or top-dose-only effect, or another doubt; inactive = no such curve, though single readings can be large; an effect the other way counts as inactive or inconclusive.

What do the screens show for `Cn1c(O)c(C2=c3ccccc3=NC2=O)sc1=Nc1ccc(Cl)cc1`?
Sm TGR inh: 4.6%; LmPK inhibitor: 0.6%; Giardia FBPA inh: -6.9%; Tb PYK inh: 0.0%; Cycloheximide cs: 7.0*; Shiga inhibitor: 7.1

Results for c1ccc(CSc2nnc(-c3ccco3)o2)cc1 ?
Sm TGR inh: -1.1%; LmPK inhibitor: -0.1%; Giardia FBPA inh: 1.7%; Tb PYK inh: -2.7%; Cycloheximide cs: 49.2*; Shiga inhibitor: 108.6*

Results for O=C(COC(=O)c1ccc(Cl)nc1)Nc1ccc2c(c1)CCC2 ?
Tb PYK inh: -0.1%

Results for COC(=O)C1(Cc2ccccc2)C2c3cc(C(=O)N4CCCC4)n(Cc4ccc(OC(F)(F)F)cc4)c3CC2CN1C(=O)c1ccccc1 (centres undefined) ?
Giardia FBPA inh: -6.6%

How did Cc1c(C(=O)NCCc2ccc(S(N)(=O)=O)cc2)cccc1[N+](=O)[O-] do in these assays?
LmPK inhibitor: 1.6%; Giardia FBPA inh: 2.5%; Tb PYK inh: 5.4%; Cycloheximide cs: -3.2; Shiga inhibitor: -4.1

What do the screens show for `CC[C@H](C)[C@H](NC(=O)CNC(=O)[C@H](C)NC(=O)[C@H](C)N)C(=O)NCC(=O)N[C@H](C(=O)N[C@@H](CC(C)C)C(=O)N[C@H](C(=O)N[C@H](C(=O)O)C(C)C)[C@@H](C)O)[C@@H](C)CC`?
Giardia FBPA inh: 3.5%; Cycloheximide cs: -6.3; Shiga inhibitor: -6.1

What do the screens show for `C=CCOc1ccc(Cl)cc1-c1noc(-c2csc([C@H]3C[C@H](O)[C@@H](CO)O3)n2)n1`?
Tb PYK inh: -4.7%

How did O=C(CCC1CCN(Cc2nccs2)CC1)Nc1ccccc1 do in these assays?
Tb PYK inh: -1.5%

How did O=C(OCN1C(=O)c2ccccc2C1=O)c1ccccc1 do in these assays?
Sm TGR inh: -4.6%; LmPK inhibitor: -2.7%; Giardia FBPA inh: 7.7%; Tb PYK inh: -1.7%; Cycloheximide cs: -3.5; Shiga inhibitor: -9.1

What do the screens show for `CCN(CC)C1CCN(C(=O)c2cc(COc3ccc(F)cc3Cl)on2)C1` (centres undefined)?
Sm TGR inh: 8.0%; LmPK inhibitor: -1.1%; Giardia FBPA inh: 2.4%; Tb PYK inh: 6.0%; Cycloheximide cs: 20.2; Shiga inhibitor: 3.3

Results for c1ccc2c(c1)CCN(c1ncnc3nc[nH]c13)C2 ?
Sm TGR inh: 0.0%; LmPK inhibitor: -6.4%; Giardia FBPA inh: -15.7%; Tb PYK inh: -9.3%; Cycloheximide cs: -1.6; Shiga inhibitor: -6.5

How did O=C(NC(=S)NCC1CCCO1)c1cccs1 (centres undefined) do in these assays?
Sm TGR inh: -13.0%; LmPK inhibitor: 1.3%; Giardia FBPA inh: -8.6%; Tb PYK inh: 9.1%; Cycloheximide cs: 12.5*; Shiga inhibitor: 25.6

What do the screens show for `Cc1cc(NC(=O)CC2CCCC2)ccc1Br`?
Sm TGR inh: -8.1%; LmPK inhibitor: 1.4%; Giardia FBPA inh: -5.9%; Tb PYK inh: 0.8%; Cycloheximide cs: 26.3*; Shiga inhibitor: 62.5*

What do the screens show for `C=CCN1C(=O)N/C(=C/c2ccc(C)o2)C1=O`?
Sm TGR inh: 31.6µM*; LmPK inhibitor: 3.4%; Giardia FBPA inh: 15.8µM*; Tb PYK inh: inconclusive; Cycloheximide cs: -1.4; Shiga inhibitor: 11.2

Results for CCCCOC(=O)Nc1nc(CC(=O)OCC)cs1 ?
Sm TGR inh: -5.3%; LmPK inhibitor: 3.7%; Giardia FBPA inh: 4.3%; Tb PYK inh: 2.5%; Cycloheximide cs: 14.7*; Shiga inhibitor: 30.4

What do the screens show for `CCCCn1cnc2sc(-c3ccccc3)cc2c1=O`?
Sm TGR inh: 11.7%; LmPK inhibitor: 0.3%; Giardia FBPA inh: 1.7%; Tb PYK inh: 1.9%; Cycloheximide cs: 38.4*; Shiga inhibitor: 98.3*

Results for Cc1[nH]n2c(=O)cc(-c3ccc(Cl)cc3)nc2c1-c1ccccc1 ?
Sm TGR inh: -8.3%; Tb PYK inh: -3.5%

How did C[N+]1(C)CCC(=C2c3ccccc3CC(=O)c3sccc32)CC1 do in these assays?
Sm TGR inh: 28.2µM*; LmPK inhibitor: 2.3%; Tb PYK inh: -17.3%; Cycloheximide cs: 13.7; Shiga inhibitor: 18.4

What do the screens show for `CC1=CC23C(=O)C(C=C(CO)[C@@H](O)[C@]2(O)[C@H]1O)[C@H]1[C@@H](C[C@H]3C)C1(C)C` (some centres undefined)?
Giardia FBPA inh: 3.5%; Cycloheximide cs: -1.6; Shiga inhibitor: -2.7

What do the screens show for `CC(=O)OCC(=O)[C@@]1(O)CC[C@@H]2[C@H]3CCC4=CC(=O)CC[C@]4(C)[C@]3(F)[C@@H](O)C[C@@]21C`?
Giardia FBPA inh: 3.8%[21.7 µM]

How did CC(=O)c1ccc(NC(=O)CCc2nnc3ccc(N4CCCC4)nn23)cc1 do in these assays?
Sm TGR inh: -4.5%; LmPK inhibitor: -8.3%; Tb PYK inh: 2.9%; Cycloheximide cs: 31.5*; Shiga inhibitor: 50.2*

What do the screens show for `O=C(COc1ccccc1F)Nc1ccc2c(c1)OCCO2`?
Sm TGR inh: -1.4%; LmPK inhibitor: -2.4%; Giardia FBPA inh: -0.2%; Tb PYK inh: 14.0%; Cycloheximide cs: 56.2*; Shiga inhibitor: 102.9*

What do the screens show for `Cn1nc(C(F)(F)F)c(-c2ccc(Br)cc2)c1NC(=O)c1ccco1`?
Sm TGR inh: 5.5%; LmPK inhibitor: -2.4%; Giardia FBPA inh: 4.6%; Tb PYK inh: 0.4%; Cycloheximide cs: -0.7; Shiga inhibitor: -9.8

How did C#CCCCCCCCCCCCC(=O)CC(O)COC(C)=O (centres undefined) do in these assays?
Giardia FBPA inh: -3.8%

What do the screens show for `CCCCNC(=S)Nc1ccc(SC(F)F)cc1`?
Sm TGR inh: 5.6%; LmPK inhibitor: 5.7%; Giardia FBPA inh: -10.7%; Tb PYK inh: 3.4%; Cycloheximide cs: 60.5*; Shiga inhibitor: 148.6*

What do the screens show for `Cc1ccc(-c2nc(CS(=O)CC(=O)N3CCN(c4ccc(F)cc4)CC3)c(C)o2)cc1` (centres undefined)?
Sm TGR inh: -32.3%; LmPK inhibitor: -1.1%; Tb PYK inh: -0.7%; Cycloheximide cs: -3.3; Shiga inhibitor: -1.5

What do the screens show for `COc1ccccc1Cc1c(-c2ccccc2)nc2cc(C)c(Br)c(C)n12`?
Tb PYK inh: 2.0%

How did COc1cc(OC)cc(-c2nc(-c3cccs3)no2)c1 do in these assays?
Sm TGR inh: 0.1%; LmPK inhibitor: -5.1%; Giardia FBPA inh: 5.9%; Tb PYK inh: -0.3%; Cycloheximide cs: 43.6*; Shiga inhibitor: 76.0

Results for CCCn1nnc(NC(=O)c2ccc(F)cc2)n1 ?
Sm TGR inh: 4.4%; LmPK inhibitor: -6.5%; Giardia FBPA inh: 3.4%; Tb PYK inh: 0.1%; Cycloheximide cs: 48.2*; Shiga inhibitor: 56.6*

What do the screens show for `CCOc1ccc(/C=C/C2=CC(C)(C)NC(=S)N2)cc1`?
Sm TGR inh: 8.91µM*; LmPK inhibitor: -2.2%; Giardia FBPA inh: -3.6%; Tb PYK inh: 1.2%; Cycloheximide cs: 6.4; Shiga inhibitor: -8.8

What do the screens show for `CN1CCN(C(=O)C2=C[C@@H](c3ccc(C(F)(F)F)cc3)C[C@@H](OCCCCO)O2)CC1`?
Sm TGR inh: 44.7µM*; LmPK inhibitor: 2.1%; Giardia FBPA inh: -6.0%; Tb PYK inh: 0.3%; Cycloheximide cs: -1.6; Shiga inhibitor: -13.7

What do the screens show for `O=C(Nc1ccc(N2CCOCC2)c(F)c1)c1ccncc1`?
Sm TGR inh: 8.0%; LmPK inhibitor: -3.6%; Giardia FBPA inh: -9.1%; Tb PYK inh: -0.4%; Cycloheximide cs: 17.9*; Shiga inhibitor: 60.8*

Results for CC(C)(C)OC(=O)N1CCC(c2c(C(=O)NC3CCN(Cc4ccccc4)CC3)cnn2-c2ccc(F)cc2F)CC1 ?
Sm TGR inh: 4.4%; Tb PYK inh: 2.3%[15.4 µM]
